Test results published in PubChem BioAssay AID624417 (National Center for Advancing Translational Sciences (NCATS), 2012).
Among all 410,000 compounds or so, about 6,400 (1.6%) were called active. Another 20% or so got no clear call; they are omitted. Calls follow the shape of the dose curve; as a rule, active = well fitted inhibition curve with a large enough effect; inconclusive = small, poorly fitted or top-dose-only effect; inactive = no such curve, though single readings can be large or run the other way. For the sample, actives were picked, then their nearest neighbours and some compounds at random.

Biological target: Glucagon-like peptide 1 receptor (Homo sapiens) (UniProt P43220)
Test: qHTS of GLP-1 Receptor Inverse Agonists (Inhibition Mode); also: nearly all actives have a fitted effect of over 55% in size
Conditions: HEK293 GLP-1R CRE-luciferase, luminescence, 24 h, GLP-1R form is constitutively active; series mostly up to 38.3 µM; activity change, negative = inhibition: at the top concentration
Summary of the method: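 Stable HEK293 clone (constitutively active GLP-1R + cAMP-response luciferase); 200 cells/uL plated, 12 h pre-culture, compound 24 hr, 37 deg C/5% CO2; detection reagent 12 min RT; luminescence.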
% is scaled to controls: 0 for no effect and ±100 for the full control effect; potency is read from the fitted curve at half-maximal effect.

Sequence of Glucagon-like peptide 1 receptor (Homo sapiens) (P43220 whole entry, looked up): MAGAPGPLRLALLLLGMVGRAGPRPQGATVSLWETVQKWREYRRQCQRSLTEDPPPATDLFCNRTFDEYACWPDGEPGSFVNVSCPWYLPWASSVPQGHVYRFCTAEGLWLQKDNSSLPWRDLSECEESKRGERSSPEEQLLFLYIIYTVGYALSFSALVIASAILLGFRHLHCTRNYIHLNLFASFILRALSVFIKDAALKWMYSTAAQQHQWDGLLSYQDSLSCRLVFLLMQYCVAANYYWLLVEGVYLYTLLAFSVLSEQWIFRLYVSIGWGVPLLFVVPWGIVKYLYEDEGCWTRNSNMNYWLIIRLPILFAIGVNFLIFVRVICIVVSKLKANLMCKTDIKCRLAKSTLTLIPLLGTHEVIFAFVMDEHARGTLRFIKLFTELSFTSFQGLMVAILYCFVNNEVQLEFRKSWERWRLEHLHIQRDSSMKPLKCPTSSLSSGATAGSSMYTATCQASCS

SMILES	activity change, negative = inhibition	Potency
CC(=O)N1CCN(Cc2cc(=O)oc3cc(C)ccc23)CC1	8.45% (inactive)	
O=C(NCc1ccco1)c1cccc(-c2ccc3nncn3c2)c1	17.9% (inactive)	
CCCN1CCc2nc(N3CCN(C)CC3)ncc2C1	-13.3% (inactive)	
Cc1cc(-n2nc(C)cc2C)n2nc(C)c(-c3ccccc3)c2n1	-10.6% (inactive)	
Cc1ccccc1NC(=O)CNc1ccccc1N1CCCCC1		7.94 µM (active)
CCN(CC(=O)Nc1cc(Cl)ccc1C)C(=O)CSCc1ccc(C)cc1		10 µM (active)
NC(=O)Cn1cc(/C=N\NS(=O)(=O)c2ccccc2)c2ccccc21	-27.9% (inactive)	
N=C(N)SCc1cccc2ccccc12		10 µM (active)
CCC(C)CN1C(=O)CN(S(C)(=O)=O)CC1(C)C(=O)Nc1ccc2c(c1)OCCO2 (stereo not drawn)	21.8% (inactive)	
O=CNc1cc(-c2ccc(C(=O)N3CCOCC3)cc2)cn2c(-c3ccc(F)cc3)cnc12	-5.23% (inactive)	
CC(=O)c1ccc(Nc2nc(C(N)c3ccccc3)cs2)cc1 (stereo not drawn)	20% (inactive)	
CN(c1ccc(OCC(=O)O)cc1)S(=O)(=O)c1ccc2ccccc2c1	3.29% (inactive)	
Cn1cc(CCC(=O)N2CCCC(C(=O)c3ccc(C(C)(C)C)cc3)C2)cn1 (stereo not drawn)		10 µM (active)
CN(C(=O)c1cccc(OC2CCN(S(=O)(=O)N(C)C)CC2)c1)C1CCOC1 (stereo not drawn)	20.4% (inactive)	
CC1(C(=O)NS(=O)(=O)c2cccc(OC(F)F)c2)CCN1C(=O)COc1ccc(Cl)cc1 (stereo not drawn)	-17.8% (inactive)	
CCOn1c(SC(C)C)nc2ccccc2c1=O	-1.53% (inactive)	
CN1c2ccc([N+](=O)[O-])cc2C(C)(C)C12C=Cc1cc(C(=O)O)ccc1O2 (stereo not drawn)	0.491% (inactive)	
C[C@H](CO)N1C[C@H](C)[C@@H](CN(C)S(=O)(=O)c2ccc(Oc3ccccc3)cc2)OCc2cn(nn2)CCCC1=O	30.7% (inactive)	
Cc1ccc(Nc2ccc3cc(S(=O)(=O)N4CCCCC4)ccc3n2)cc1F		2.82 µM (active)
OC[C@@H]1CN(Cc2ccc3c(c2)OCO3)C[C@H](n2cnc3c(NCc4ccco4)ncnc32)O1	-8.25% (inactive)	
O=C(NCc1ccccc1)C1=C[C@@H](c2ccccc2)C[C@@H](OCCCCO)O1	10.3% (inactive)	

SMILES	activity change, negative = inhibition	Potency
CCCNC(=O)c1cc(C2CCCCN2S(=O)(=O)c2ccc(C#N)cc2)on1 (stereo not drawn)	10.6% (inactive)	
CCOC(=O)C1(CCOC)CCN(Cc2ccc(C(=O)OC)cc2)CC1	-8.63% (inactive)	
CCOC(=O)C1(CCOc2ccccc2)CCN(Cc2cc(OC)cc(OC)c2)CC1		10 µM (active)
Cc1ccccc1S(=O)(=O)N1[C@@H](c2cccc(Cl)c2)C(C(=O)OC(C)(C)C)=CC[C@H]1c1ccc(Cl)cc1	26% (inactive)	
Cc1ccccc1-c1ccc2c(c1)O[C@@H](CN(C)Cc1ccc(C(=O)O)cc1)[C@@H](C)CN([C@H](C)CO)S2(=O)=O	-5.91% (inactive)	
O=C(NCCS(=O)(=O)N1CCN(c2ccccc2)CC1)c1cc(=O)c2ccccc2o1	-0.814% (inactive)	
Cc1cc(OCC(=O)Nc2nccs2)c2c(C)c(C)c(=O)oc2c1	-12.1% (inactive)	
COc1ccc(Cl)cc1NC(=O)CSc1nc2ccccc2c2nc(-c3ccccc3)nn12	9.31% (inactive)	
Cc1ccc(C)c(C(O)c2ncc(-c3cccc4ccccc34)[nH]2)c1 (stereo not drawn)	-13.6% (inactive)	
CCCc1c(-c2ccccc2F)ncn1Cc1ccccc1OC	-29.9% (inactive)	
COc1cccc(C2c3[nH]c4ccccc4c3CCN2Cc2cccc(C)n2)c1 (stereo not drawn)		11.2 µM (active)
CCOc1ccc(-c2noc(CCC(=O)NC3CCCC3)n2)cc1OC	2.22% (inactive)	
CCOC(=O)C1=CCC2C(=O)N(Cc3ccccc3)C(=O)C12 (stereo not drawn)	19.7% (inactive)	
COC(=O)[C@]12CCCCC=C1N(Cc1ccco1)C(=O)[C@H](CC(=O)NCCCCc1ccccc1)C2	-33.9% (inactive)	
CCCc1c(C(=O)O)cnn1-c1ccc(Cl)cc1	6.36% (inactive)	
CCN1CCN(CCNC(=O)c2ccc3c(c2)NC(=O)/C(=C\c2cccc(Cl)c2)S3)CC1	-23.7% (inactive)	
CN1C[C@@H](CO)O[C@@H](n2cnc3c(N4CCN(CCO)CC4)ncnc32)C1	-6.73% (inactive)	
CSc1ccc(/C=C/C(=O)NC23CC4CC(CC(C4)C2)C3)cc1		11.2 µM (active)
Cc1cccc(-c2cnc(C(O)c3cc(C)cc(C)c3)[nH]2)c1 (stereo not drawn)	5.04% (inactive)	
COCCNc1ncnc2c1c(-c1ccccc1)cn2-c1ccc(C)c(Cl)c1	2.32% (inactive)	
CC(=O)Nc1ccc(CNc2nc(NCCN(C)C)nc3cc(-c4ccccc4)sc23)cc1	-27.5% (inactive)	

SMILES	activity change, negative = inhibition	Potency
CCCNC(=O)C1(C)CCCN(Cc2cccc(C(F)(F)F)c2)C1 (stereo not drawn)	-27.8% (inactive)	
CCNC(=O)CN(c1ccc(C)cc1)S(=O)(=O)c1ccc(SC)cc1	-13.4% (inactive)	
O=C(O)c1ccccc1C(=O)Nc1nc(-c2ccccc2)cs1	14.7% (inactive)	
COC(=O)c1ccc2nc(-c3cccc(Br)c3)c(Cc3ccc(OC)cc3C)n2c1	-12% (inactive)	
Nc1nonc1-n1nnc(C(=O)N/N=C/C2CCCCC2)c1-c1ccccc1	22.9% (inactive)	
COCCNc1ncnc2c1ncn2[C@H]1CN(Cc2ccc(OC)cc2)C[C@@H](CO)O1	17.4% (inactive)	
FC(F)(F)c1cccc(Cc2noc(CN3CCC(N4CCCCC4)CC3)n2)c1		5.62 µM (active)
Cc1ccc(OCc2nnc(SC3CCc4ccccc4C3=O)n2C)cc1 (stereo not drawn)		7.08 µM (active)
COC(=O)c1ccc2nc(-c3cccc(Br)c3)c(Cc3ccccc3C(F)(F)F)n2c1	11.6% (inactive)	
CC1C(=O)N(Cc2cn(Cc3ccco3)nn2)CCS(=O)(=O)N1Cc1ccc(-c2cccc(CO)c2)cc1 (stereo not drawn)	8.69% (inactive)	
N#Cc1ccc(Oc2cc(C(F)(F)F)nc(-c3ccccn3)n2)cc1	-7.33% (inactive)	
CCNC(=O)CCc1nc(-c2ccc(C(C)(C)C)cc2)no1		7.94 µM (active)
O=C(OCc1cc(=O)n2ccsc2n1)C1(c2ccc(Cl)cc2)CC1	38.1% (inactive)	
CCOC(=O)N1CCN(C(=O)COc2ccc(Cl)cc2C)CC1	-2.5% (inactive)	
O=S(=O)(c1ccccc1)N1CCc2ccccc21	-1.14% (inactive)	
CCN(CC)P(=O)(Nc1ccc(SC(F)F)cc1)c1ccc(N(C)C)cc1NC(=O)c1ccco1 (stereo not drawn)		2.51 µM (active)
Cc1cc(C)n2c(NCc3ccccc3)c(CC(C)C)nc2n1	17.8% (inactive)	
Cc1ccc(-n2ncc3c2ncn2nc(-c4ccco4)nc32)c(C)c1	7.56% (inactive)	
Cc1cccc(C)c1N1CCN(S(=O)(=O)N2CCCCC2)CC1		10 µM (active)
CC(C)C[C@H]1CNC(=O)C(=O)N1C[C@H]1CCCN1C[C@H](Cc1ccc(O)cc1)N1C[C@H](CC(C)C)N(CC2CCCCCC2)C(=O)C1=O	16.7% (inactive)	
Cc1c(Br)cc(C(=O)N2CCCCCC2)c(C)c1C		10 µM (active)
